# Data from PubChem BioAssay AID1159580 (chemical genetic matrix, 2015).
# About 2,000 (36%) of roughly 5,500 compounds were called active. Another 18% or so got no clear call; they are omitted. The list shows a part of the results. A number with no mark means an inactive call. No stated cut-off is given here; in the data, active means normalized growth mostly below about 0.91 (no sharp cut-off); inconclusive means no clear call, values can overlap the other calls; inactive means mostly above about 0.92.
# Assay: chemical genetic growth profiling, strain panel (AID 1159580);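 further: tested at 20 µM; growth read once vehicle control cultures reached saturation at 30 °C; 1 = growth at the plate median or of vehicle wells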
# Details: S. cerevisiae deletion strains, growth OD
# [1] = locus YAR019C, strain CDC15, stronger effect = lower value
# [2] = locus YBL105C, strain PKC1, stronger effect = lower value
# [3] = locus YBR135W, strain CKS1, stronger effect = lower value
# [4] = locus YBR136W, strain MEC1, stronger effect = lower value
# [5] = locus YBR160W, strain CDC28, stronger effect = lower value
# [6] = locus YDL017W, strain CDC7, stronger effect = lower value
# [7] = locus YDL028C, strain MPS1, stronger effect = lower value
# [8] = locus YDL101C, strain DUN1, stronger effect = lower value
# [9] = locus YDL108W, strain KIN28, stronger effect = lower value
# [10] = locus YDL132W, strain cdc53, stronger effect = lower value
# [11] = locus YDL214C, strain PRR2, stronger effect = lower value
# [12] = locus YDR052C, strain DBF4, stronger effect = lower value
# [13] = locus YDR054C, strain cdc34, stronger effect = lower value
# [14] = locus YDR226W, strain ADK1, stronger effect = lower value
# [15] = locus YDR477W, strain SNF1, stronger effect = lower value
# [16] = locus YER123W, strain YCK3, stronger effect = lower value
# [17] = locus YER133W, strain GLC7, stronger effect = lower value
# [18] = locus YFL009W, strain cdc4, stronger effect = lower value
# [19] = locus YFL029C, strain CAK1, stronger effect = lower value
# [20] = locus YFR003C, strain YPI1, stronger effect = lower value
# [21] = locus YFR019W, strain FAB1, stronger effect = lower value
# [22] = locus YFR028C, strain CDC14, stronger effect = lower value
# [23] = locus YGR040W, strain KSS1, stronger effect = lower value
# [24] = locus YGR052W, strain FMP48, stronger effect = lower value
# [25] = locus YGR092W, strain DBF2, stronger effect = lower value
# [26] = locus YHR030C, strain SLT2, stronger effect = lower value
# [27] = locus YHR079C, strain IRE1, stronger effect = lower value
# [28] = locus YHR082C, strain KSP1, stronger effect = lower value
# [29] = locus YHR205W, strain SCH9, stronger effect = lower value
# [30] = locus YIL147C, strain SLN1, stronger effect = lower value
# [31] = locus YJL095W, strain BCK1, stronger effect = lower value
# [32] = locus YJL128C, strain PBS2, stronger effect = lower value
# [33] = locus YJL157C, strain FAR1, stronger effect = lower value
# [34] = locus YJR016C, strain ILV3, stronger effect = lower value
# [35] = locus YJR066W, strain TOR1 (second series), stronger effect = lower value
# [36] = locus YJR066W, strain TOR1, stronger effect = lower value
# [37] = locus YKL048C, strain ELM1, stronger effect = lower value
# [38] = locus YKL067W, strain YNK1, stronger effect = lower value
# [39] = locus YKL101W, strain HSL1, stronger effect = lower value
# [40] = locus YKL193C, strain SDS22, stronger effect = lower value
# [41] = locus YKL203C, strain TOR2, stronger effect = lower value
# [42] = locus YLR113W, strain HOG1, stronger effect = lower value
# [43] = locus YLR133W, strain CKI1, stronger effect = lower value
# [44] = locus YLR403W, strain SFP1, stronger effect = lower value
# [45] = locus YML070W, strain DAK1, stronger effect = lower value
# [46] = locus YMR001C, strain CDC5, stronger effect = lower value
# [47] = locus YMR205C, strain PFK2 (second series), stronger effect = lower value
# [48] = locus YMR277W, strain FCP1, stronger effect = lower value
# [49] = locus YNL006W, strain LST8, stronger effect = lower value
# [50] = locus YNL020C, strain ARK1, stronger effect = lower value
# [51] = locus YNL161W, strain CBK1, stronger effect = lower value
# [52] = locus YNL183C, strain NPR1, stronger effect = lower value
# [53] = locus YNL207W, strain RIO2, stronger effect = lower value
# [54] = locus YNL222W, strain SSU72, stronger effect = lower value
# [55] = locus YNL307C, strain MCK1 (second series), stronger effect = lower value
# [56] = locus YOL078W, strain AVO1, stronger effect = lower value
# [57] = locus YOL136C, strain PFK27, stronger effect = lower value
# [58] = locus YOR061W, strain CKA2, stronger effect = lower value
# [59] = locus YOR119C, strain RIO1, stronger effect = lower value
# [60] = locus YOR231W, strain MKK1, stronger effect = lower value
# [61] = locus YOR329C, strain SCD5, stronger effect = lower value
# [62] = locus YPL031C, strain PHO85, stronger effect = lower value
# [63] = locus YPL153C, strain RAD53, stronger effect = lower value
# [64] = locus YPL204W, strain HRR25, stronger effect = lower value
# [65] = locus YPL209C, strain IPL1, stronger effect = lower value
# [66] = locus YPL256C, strain CLN2, stronger effect = lower value
# [67] = locus YPR025C, strain CCL1, stronger effect = lower value
# [68] = locus YPR106W, strain ISR1, stronger effect = lower value
# [69] = locus YPR111W, strain DBF20, stronger effect = lower value
# [70] = strain NNK1, stronger effect = lower value
# [71] = strain TSCII, stronger effect = lower value
smiles,measurement,setting,value
Cc1c(C)c(C)c(CSC(N)=Nc2ccc(F)cc2)c(C)c1C,normalized growth,[1],0.996
same,normalized growth,[2],0.997
same,normalized growth,[3],0.994
same,normalized growth,[4],0.997
same,normalized growth,[5],0.997
same,normalized growth,[6],0.999
same,normalized growth,[7],0.995
same,normalized growth,[8],1.01
same,normalized growth,[9],0.992
same,normalized growth,[10],1
same,normalized growth,[11],0.944
same,normalized growth,[12],1
same,normalized growth,[13],0.998
same,normalized growth,[14],0.995
same,normalized growth,[15],0.931
same,normalized growth,[16],0.894
same,normalized growth,[17],0.937
same,normalized growth,[18],1.01
same,normalized growth,[19],0.993
same,normalized growth,[20],1
same,normalized growth,[21],0.946
same,normalized growth,[22],1.01
same,normalized growth,[23],0.932
same,normalized growth,[24],0.959
same,normalized growth,[25],0.975
same,normalized growth,[26],0.946
same,normalized growth,[27],0.953
same,normalized growth,[28],1.02
same,normalized growth,[29],0.967
same,normalized growth,[30],0.992
same,normalized growth,[31],0.925
same,normalized growth,[32],0.942
same,normalized growth,[33],0.936
same,normalized growth,[34],0.998
same,normalized growth,[35],0.93
same,normalized growth,[36],1.05
same,normalized growth,[37],0.966
same,normalized growth,[38],0.955
same,normalized growth,[39],0.943
same,normalized growth,[40],0.999
same,normalized growth,[41],0.999
same,normalized growth,[42],0.823 (active)
same,normalized growth,[43],0.969
same,normalized growth,[44],0.953
same,normalized growth,[45],0.921
same,normalized growth,[46],0.993
same,normalized growth,[47],0.953
same,normalized growth,[48],1
same,normalized growth,[49],1
same,normalized growth,[50],0.969
same,normalized growth,[51],1
same,normalized growth,[52],1.03
same,normalized growth,[53],0.998
same,normalized growth,[54],1.01
same,normalized growth,[55],0.969
same,normalized growth,[56],0.998
same,normalized growth,[57],0.945
same,normalized growth,[58],0.972
same,normalized growth,[59],1
same,normalized growth,[60],0.97
same,normalized growth,[61],0.996
same,normalized growth,[62],0.929
same,normalized growth,[63],0.942
same,normalized growth,[64],0.95
same,normalized growth,[65],0.999
same,normalized growth,[66],0.902
same,normalized growth,[67],1
same,normalized growth,[68],0.99
same,normalized growth,[69],0.99
same,normalized growth,[70],0.995
same,normalized growth,[71],0.998
NC(=Nc1ccc(F)cc1)SCc1c(Cl)cccc1Cl,normalized growth,[1],0.992
same,normalized growth,[2],0.99
same,normalized growth,[3],0.985
same,normalized growth,[4],0.984
same,normalized growth,[5],0.986
same,normalized growth,[6],0.99
same,normalized growth,[7],0.983
same,normalized growth,[8],0.996
same,normalized growth,[9],0.985
same,normalized growth,[10],0.986
same,normalized growth,[11],0.954
same,normalized growth,[12],0.992
same,normalized growth,[13],0.991
same,normalized growth,[14],0.985
same,normalized growth,[15],0.96
same,normalized growth,[16],0.923
same,normalized growth,[17],0.954
same,normalized growth,[18],0.987
same,normalized growth,[19],0.994
same,normalized growth,[20],0.99
same,normalized growth,[21],0.96
same,normalized growth,[22],0.989
same,normalized growth,[23],0.947
same,normalized growth,[24],0.981
same,normalized growth,[25],0.978
same,normalized growth,[26],0.985
same,normalized growth,[27],0.962
same,normalized growth,[28],1.05
same,normalized growth,[29],0.962
same,normalized growth,[30],0.99
same,normalized growth,[31],0.954
same,normalized growth,[32],0.938
same,normalized growth,[33],0.961
same,normalized growth,[34],0.991
same,normalized growth,[35],0.99
same,normalized growth,[36],1.09
same,normalized growth,[37],0.967
same,normalized growth,[38],0.962
same,normalized growth,[39],0.945
same,normalized growth,[40],0.989
same,normalized growth,[41],1.03
same,normalized growth,[42],0.882
same,normalized growth,[43],0.975
same,normalized growth,[44],0.975
same,normalized growth,[45],0.944
same,normalized growth,[46],0.991
same,normalized growth,[47],0.961
same,normalized growth,[48],0.989
same,normalized growth,[49],0.982
same,normalized growth,[50],0.971
same,normalized growth,[51],0.988
same,normalized growth,[52],1.06
same,normalized growth,[53],0.994
same,normalized growth,[54],0.988
same,normalized growth,[55],0.987
same,normalized growth,[56],0.986
same,normalized growth,[57],0.958
same,normalized growth,[58],0.975
same,normalized growth,[59],1.02
same,normalized growth,[60],0.985
same,normalized growth,[61],0.99
same,normalized growth,[62],0.952
same,normalized growth,[63],0.964
same,normalized growth,[64],0.989
same,normalized growth,[65],0.994
same,normalized growth,[66],0.962
same,normalized growth,[67],0.98
same,normalized growth,[68],0.981
same,normalized growth,[69],0.982
same,normalized growth,[70],0.992
same,normalized growth,[71],1
